# Results taken from PubChem BioAssay (NCATS).
# Where “and” joins values, the source holds several entries; their conditions need not be identical. Equal values may be shown once. Records with an inconclusive call do not appear. Entries that show only a call come without a potency. Calls of active or inactive are those of the source. Unless noted, calls follow the shape of the dose curve; as a rule, active = well fitted curve in the direction sought with a large enough effect; inconclusive = small, poorly fitted or top-dose-only effect, or another doubt; inactive = no such curve, though single readings can be large; an effect the other way counts as inactive or inconclusive.
# Tests used:
# [1] = molecular target: Luciferin 4-monooxygenase (Photinus pyralis) (UniProt P08659); test: Biochemical firefly luciferase enzyme assay for NPC (AID 624030);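 also: purified P. pyralis luciferase at 10 nM with luciferin and ATP substrate; nearly all actives have a fitted effect of over 70% in size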
# How it was run: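 Direct inhibition of firefly luciferase enzyme (10 nM final, 50 mM Tris Acetate) assessed by luminescence within 5 minutes. Percent activity scaled between DMSO and PTC124 positive control, with concentration-effect curves classified by fit quality and response.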
# [2] = S16 Schwann cell viability assay (CellTiter-Glo assay) (AID 624031); also: nearly all actives have a fitted effect of over 70% in size; also: potency is read from the fitted curve at half-maximal effect
# How it was run: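 Untransfected S16 rat Schwann cells; compound 24 h, 37 °C/5% CO2; CellTiter-Glo ATP luminescence. % activity vs no-cell wells and DMSO controls (0%); concentration-effect curves classed by r2, response magnitude, activity.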
# [3] = S16 Schwann cell PMP22 intronic element firefly luciferase assay (AID 624032); also: nearly all actives have a fitted effect of over 30% in size; also: potency is read from the fitted curve at half-maximal effect
# How it was run: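 Luciferase reporter of PMP22 intronic-element expression in stably transfected S16 rat Schwann cells, read by ONE-Glo luminescence after 24 h compound exposure at 37 C. Activity scaled between DMSO (0%) and positive-control PTC124; concentration-effect curves quality-classified.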
# [4] = molecular target: Glutaminase kidney isoform, mitochondrial (Homo sapiens) (UniProt O94925); test: qHTS for Inhibitors of Glutaminase (GLS): LOPAC Validation (AID 624146);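 also: glutamate product detected by oxidase and peroxidase coupled Amplex red fluorescence gain; nearly all actives have a fitted effect of over 60% in size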
# How it was run: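 hKGA in 45 mM KH2PO4 (pH 8.2), 0.02% Tween-20 with compound, then 1mM L-Glutamine (stock as added) plus glutamate oxidase/HRP/Amplex red coupling mix. Fluorescence read initially and after 30 min at RT; signal change reflects glutamate formation.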
# [5] = qHTS of Trypanosoma Brucei Inhibitors: LOPAC Validation (AID 624147)
# How it was run: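 Luminescence from Kinase-Glo Plus, added after a 45-minute room-temperature reaction, served as the end-point read-out. The enzyme and substrate were preincubated with compound before ADP (130 uM final) initiated turnover. Concentration-effect curves came from normalized qHTS data.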
# [6] = qHTS of Nrf2 Activators: LOPAC Validation (AID 624149)
# How it was run: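 AREc32 cells carrying an ARE-driven firefly luciferase were grown overnight in OPTI-MEM with 5% FBS, then exposed to compounds for 24 hr at 37 deg C. Luciferase signal was read after 30 min with Steady-Glo at RT.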
# [7] = HTS Assay for Allosteric Antagonists of the Human D2 Dopamine Receptor: Hit Validation in HTRF (AID 624455);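 also: stable D1 dopamine receptor cell line scored for blocking the D1 response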
# How it was run: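 Hits were examined in an HTRF assay using cells stably expressing the D1 dopamine receptor, scoring inhibition of the D1-mediated response. The preceding primary screen tracked calcium flux after an EC80 dopamine addition in force-coupled, inducible Hek293 Trex D2 cells.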
# [8] = Cytotoxicity counterscreen for NFkB agonists and antagonists (AID 624476); also: potency is read from the fitted curve at half-maximal effect
# [9] = qHTS Assay for Identification of Small Molecule Agonists for NFkB Signaling Pathway. (AID 624478)
# How it was run: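 NFkB-bla ME-180 cells (beta-lactamase reporter under NFkB response element) were plated overnight, treated with compound plus TNF alpha at 10 pM final (its EC50) for 5 hrs at 37 C, then loaded with LiveBLAzer substrate for 2 hrs.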
# [10] = qHTS Assay for Identification of Small Molecule Antagonists for NFkB Signaling Pathway. (AID 624479; calls by dose curve;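 also: pathway stimulated with TNF alpha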; also: potency is read from the fitted curve at half-maximal effect)
# [11] = Cell Proliferation Assay against the TMD8 Cell Line (AID 651645); conditions: TMD8 DLBCL cell line proliferation/viability; at 46.1 µM (top of the series);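 also: cells exposed to compound for 48 h before reading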
# How it was run: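 Seed log-phase TMD8 cells in RPMI containing 5% FBS, add compounds at once, incubate 48 hours at 37C. Equilibrate to room temperature, add CellTiter-Glo, read luminescence after 15 minutes and express relative to DMSO and bortezomib controls.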
# [12] = Cell Proliferation Assay against the HBL1 Cell Line (AID 651646); conditions: HBL1 DLBCL cells; at 46.1 µM (top of the series);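 also: cells exposed to compound for 48 h before reading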
# How it was run: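 Luminescent ATP read-out (CellTiter-Glo) after 48 h compound exposure of HBL1 cells at 37 °C; percent activity was scaled between DMSO as 100% and 9.2 uM bortezomib (final) as 0%.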
# [13] = Cell Proliferation Assay against the TMD8 Cell Line (Caspase readout at 16 hrs) (AID 651712)
# How it was run: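 Apoptotic response of TMD8 cells was judged from caspase 3/7 activation following a 16 hour compound incubation at 37 °C. Luminescent signal was converted to percent activity, with DMSO set as 0% and 9.2 uM final bortezomib as 100%.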
# [14] = Cell Proliferation Assay against the TMD8 Cell Line (Caspase readout at 8 hrs) (AID 651713); also: potency is read from the fitted curve at half-maximal effect
# How it was run: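 TMD8 cells (500/well) in phenol red-free RPMI with 5% FBS were treated with compounds for 8 h at 37C, 5% CO2. Caspase-Glo 3/7 luminescence was read after 15 min at room temperature and normalised to DMSO (0%) and 9.2 uM bortezomib (100%).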
# [15] = S16 Schwann cell PMP22 intronic element beta-lactamase assay (AID 624044; calls by dose curve; also: nearly all actives have a fitted effect of over 15% in size)
# How it was run: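 Rat S16 Schwann cells with beta-Lac driven by a PMP22 intronic element, compound-treated 24 h at 37 °C. LiveBLAzer FRET B/G read: 460 nm normalized to potassium clavulanate vs DMSO; 535 nm FRET as viability; concentration-effect curves classified.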
# [16] = qHTS assay for small molecule activators of the p53 signaling pathway (AID 651743; active = well fitted activation curve with a large enough effect in the signal ratio, not every such curve was filed as active; the % refers to the signal ratio); conditions: HCT-116 p53RE-bla, beta-lactamase FRET ratio, 16 h; stronger effect = higher value
# How it was run: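 Screen for p53 pathway agonists uses stably transfected p53RE-bla HCT-116 cells, 4,000 per well, treated 16 h at 37 C with compounds in DMSO.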
# Glutaminase kidney isoform, mitochondrial (Homo sapiens), sequence (O94925 whole entry, looked up, canonical isoform): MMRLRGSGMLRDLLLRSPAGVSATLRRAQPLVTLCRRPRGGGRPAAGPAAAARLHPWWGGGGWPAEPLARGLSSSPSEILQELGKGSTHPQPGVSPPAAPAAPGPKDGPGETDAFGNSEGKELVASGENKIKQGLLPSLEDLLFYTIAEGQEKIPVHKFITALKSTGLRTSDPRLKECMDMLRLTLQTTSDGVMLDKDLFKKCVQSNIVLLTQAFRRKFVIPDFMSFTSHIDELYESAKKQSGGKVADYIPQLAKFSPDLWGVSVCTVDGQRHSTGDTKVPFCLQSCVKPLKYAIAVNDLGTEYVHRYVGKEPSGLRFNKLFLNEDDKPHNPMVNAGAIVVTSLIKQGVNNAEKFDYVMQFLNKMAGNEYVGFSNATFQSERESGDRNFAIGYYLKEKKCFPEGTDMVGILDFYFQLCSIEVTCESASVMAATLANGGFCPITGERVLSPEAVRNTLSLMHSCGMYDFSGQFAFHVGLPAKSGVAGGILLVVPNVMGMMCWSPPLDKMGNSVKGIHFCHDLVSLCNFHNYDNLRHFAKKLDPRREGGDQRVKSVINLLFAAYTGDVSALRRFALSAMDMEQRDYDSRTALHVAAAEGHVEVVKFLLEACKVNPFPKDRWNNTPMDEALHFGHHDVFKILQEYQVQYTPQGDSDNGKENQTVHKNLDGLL
# Luciferin 4-monooxygenase (Photinus pyralis), sequence (P08659 whole entry, looked up): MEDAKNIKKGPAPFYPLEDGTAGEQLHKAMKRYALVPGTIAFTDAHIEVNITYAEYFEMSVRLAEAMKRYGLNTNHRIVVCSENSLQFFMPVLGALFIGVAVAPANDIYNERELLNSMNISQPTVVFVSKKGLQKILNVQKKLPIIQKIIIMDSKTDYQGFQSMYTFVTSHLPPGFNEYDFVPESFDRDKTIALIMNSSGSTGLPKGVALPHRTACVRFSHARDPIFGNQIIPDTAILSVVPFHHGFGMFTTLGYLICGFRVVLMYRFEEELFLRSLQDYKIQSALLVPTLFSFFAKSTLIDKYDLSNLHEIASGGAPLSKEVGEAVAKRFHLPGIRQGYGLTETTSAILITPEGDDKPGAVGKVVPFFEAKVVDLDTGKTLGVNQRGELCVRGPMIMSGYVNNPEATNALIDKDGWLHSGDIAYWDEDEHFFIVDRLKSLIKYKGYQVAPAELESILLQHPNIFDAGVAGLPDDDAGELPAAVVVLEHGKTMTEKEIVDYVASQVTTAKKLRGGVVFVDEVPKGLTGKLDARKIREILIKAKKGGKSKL
smiles,measurement,setting,value
COc1cc(NCc2ccc3nc(N)nc(N)c3c2C)cc(OC)c1OC,Potency,[1],inactive
same,Potency,[2],28.7 µM (active)
same,Potency,[3],0.455 µM (active)
CC(C)(C)C(=O)OCOP(=O)(COCCn1cnc2c(N)ncnc21)OCOC(=O)C(C)(C)C,Potency,[1],inactive
same,Potency,[2],inactive
CCN(CC)CCn1c(=O)c(Cc2ccc(OC)cc2)nc2ccccc21,Potency,[1],inactive
same,outcome,[4],inactive
same,outcome,[5],inactive
same,outcome,[6],inactive
same,Potency,[7],inactive
same,Potency,[8],inactive
same,outcome,[9],inactive
same,Potency,[10],inactive
same,viability (% of control),[11],89.1%
same,"viability, percent of control",[12],99.1%
same,outcome,[13],inactive
same,Potency,[14],inactive
CC(C)C[C@H](NC(=O)[C@H](CCc1ccccc1)NC(=O)CN1CCOCC1)C(=O)N[C@@H](Cc1ccccc1)C(=O)N[C@@H](CC(C)C)C(=O)[C@@]1(C)CO1,Potency,[1],inactive
same,Potency,[8],0.148 µM (active)
same,outcome,[9],inactive
same,Potency,[10],0.0033 µM (active)
same,viability (% of control),[11],3.43%
same,"viability, percent of control",[12],3.69%
COc1cc([C@@H]2c3cc4c(cc3[C@H](O)[C@H]3COC(=O)[C@H]23)OCO4)cc(OC)c1OC,Potency,[1],inactive
same,Potency,[2],inactive
same,outcome,[9],inactive
same,Potency,[10],inactive
same,viability (% of control),[11],0.77%
same,"viability, percent of control",[12],23.7%
COc1cc2c(Nc3ccc(Br)cc3F)ncnc2cc1OCC1CCN(C)CC1,Potency,[1],inactive
same,Potency,[2],20.3 µM (active)
same,Potency,[3],9.07 µM (active)
same,Potency,[8],26.4 µM (active)
same,outcome,[9],inactive
same,viability (% of control),[11],8.14%
same,"viability, percent of control",[12],4.03%
same,outcome,[13],inactive
COc1cc2nc(N3CCCN(C)CC3)nc(NC3CCN(Cc4ccccc4)CC3)c2cc1OC,outcome,[4],inactive
same,outcome,[5],inactive
same,outcome,[6],inactive
same,Potency,[7],inactive
same,outcome,[9],inactive
same,Potency,[10],23.7 µM (active)
same,viability (% of control),[11],3.15%
same,"viability, percent of control",[12],3.52%
same,Potency,[14],26.4 µM (active)
CC1CC2C3CCC4=CC(=O)C=C[C@]4(C)[C@@]3(F)[C@@H](O)C[C@]2(C)[C@@]1(O)C(=O)CO (stereo not given in full),outcome,[4],inactive
same,outcome,[5],inactive
same,outcome,[6],inactive
same,Potency,[7],inactive
Cc1nnc(C(=O)NC(C)(C)c2nc(C(=O)NCc3ccc(F)cc3)c(O)c(=O)n2C)o1,Potency,[1],inactive
Cc1ccc(S(=O)(=O)N[C@@H](Cc2ccccc2)C(=O)CCl)cc1,outcome,[4],inactive
same,outcome,[5],inactive
same,outcome,[6],inactive
same,Potency,[7],inactive
CCn1cc(C(=O)O)c(=O)c2cc(F)c(N3CCN(C)CC3)cc21,Potency,[1],inactive
same,Potency,[2],inactive
same,Potency,[3],inactive
same,Potency,[15],inactive
Cc1c(-c2ccc(O)cc2)n(Cc2ccc(OCCN3CCCCCC3)cc2)c2ccc(O)cc12,Potency,[1],inactive
same,outcome,[9],inactive
same,Potency,[10],inactive
O=C(O)CSCC(=O)NC1CCSC1=O (stereo not given),Potency,[1],inactive
CC(=O)[C@H]1CC[C@H]2[C@@H]3CCC4=CC(=O)CC[C@]4(C)[C@H]3CC[C@]12C,Potency,[1],inactive
same,outcome,[4],inactive
same,outcome,[5],inactive
same,outcome,[6],inactive
same,Potency,[7],inactive
same,activation,[16],-1.4% (inactive) and -5.04% (inactive) and -4.98% (inactive)
NCCCC(O)(P(=O)(O)O)P(=O)(O)O,Potency,[1],inactive
same,Potency,[2],inactive
same,Potency,[3],inactive
same,Potency,[15],inactive
CC1=C(C(=O)O)N2C(=O)[C@@H](NC(=O)C(N)c3ccccc3)[C@H]2SC1 (stereo not given in full),outcome,[5],inactive
same,outcome,[6],inactive
Cc1cccc(Nc2ccncc2S(=O)(=O)NC(=O)NC(C)C)c1,Potency,[1],inactive
same,Potency,[2],inactive
same,Potency,[3],inactive
CCOc1cc(N)c(Cl)cc1C(=O)NCC1CN(Cc2ccc(F)cc2)CCO1 (stereo not given),Potency,[2],inactive
same,Potency,[3],inactive
same,Potency,[15],inactive
CCCCCCNC(=O)n1cc(F)c(=O)[nH]c1=O,Potency,[1],inactive
same,Potency,[2],inactive
same,Potency,[3],inactive
CNCC[C@H](Oc1cccc2ccccc12)c1cccs1,Potency,[1],inactive
same,Potency,[2],16.1 µM (active)
same,Potency,[15],inactive
CC1=CC(=O)c2ccccc2C1=O,Potency,[1],inactive
same,Potency,[2],14.4 µM (active)
same,Potency,[3],22.8 µM (active)
same,Potency,[15],inactive
CC(C)OC(=O)OCOP(=O)(CO[C@H](C)Cn1cnc2c(N)ncnc21)OCOC(=O)OC(C)C,Potency,[1],inactive
CCCc1cc(C(N)=S)ccn1,Potency,[1],inactive
same,Potency,[2],inactive
same,Potency,[3],inactive
CCN(CC)CC#CCOC(=O)C(O)(c1ccccc1)C1CCCCC1 (stereo not given),outcome,[5],inactive
same,outcome,[6],inactive
same,Potency,[7],inactive
O=C(O)c1cn(C2CC2)c2cc(N3CCNCC3)c(F)cc2c1=O,Potency,[2],inactive
same,Potency,[3],inactive
COC(=O)Nc1nc2ccc(S(=O)c3ccccc3)cc2[nH]1 (stereo not given),Potency,[1],inactive
Cc1cccc(N(C)C(=S)Oc2ccc3ccccc3c2)c1,Potency,[1],inactive
same,Potency,[2],inactive
same,Potency,[3],inactive
CNC1CCCN(c2c(F)cc3c(=O)c(C(=O)O)cn(C4CC4)c3c2OC)C1 (stereo not given),Potency,[1],inactive
same,Potency,[2],inactive
same,Potency,[3],inactive
same,Potency,[15],inactive
CN1CCCC(n2nc(Cc3ccc(Cl)cc3)c3ccccc3c2=O)CC1 (stereo not given),Potency,[1],inactive
same,Potency,[15],inactive
CCCCc1oc2ccc(NS(C)(=O)=O)cc2c1C(=O)c1ccc(OCCCN(CCCC)CCCC)cc1,Potency,[1],inactive
NC(=O)c1ccc2[nH]ccc2c1,outcome,[4],inactive
same,outcome,[5],inactive
same,outcome,[6],inactive
same,Potency,[7],inactive
